In the library only some 2% were active in any assay of this set; here they are far more common.
CCHF vOTU inh-1: CCHFV vOTU protease inhibitors, primary screen, biochemical, Pep-AMC substrate, fluorescence; Crimean-Congo hemorrhagic fever virus L polyprotein viral ovarian tumor (vOTU) protease …; inhibition, % at 11.5 µM; actives 0.55% (n = 370,000); note: 0% = vehicle wells with enzyme and 100% = no enzyme wells
PrP 5UTR inh: inhibition of PrP 5' UTR reporter expression | cell-based PrP 5' UTR mRNA reporter, plate reader | inhibition, % (test concentration not listed) | actives 0.35% (n = 340,000); in the data active = inhibition above about 52%; note: 0 = median of the neutral control wells
PrPC surface inh: inhibitors of human cell surface prion protein PrPC, primary screen, cell-based, TR-FRET; inhibition, % at 13.8 µM; AID 720596, 2013; actives 0.43% (n = 370,000); TR-FRET read-out; Major prion protein (Homo sapiens), P04156; in the data active = inhibition above about 24%; note: 0% = median of the test wells and 100% = reference compound wells
BJeLR viability: MLPCN primary cell-based screen for lethality selective to Ras in HRASV12 cells; BJeLR (HRASV12) viability, CellTiter-Glo ATP luminescence, 48 h; inhibition, % (test concentration not listed); actives 0.17% (n = 300,000); AID 1554, 2009; in the data active = inhibition above about 50%
PfHsp40 yeast: rescue of yeast from PfHsp40 toxicity, primary screen, S. cerevisiae, ATP luminescence; S. cerevisiae expressing PfHsp40, growth rescue; growth rescue, % at 12.5 µM; actives 0.68% (n = 340,000); in the data active = growth rescue above about 28%, passing the limit was not always enough;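 note: yeast W303a lacking pdr1 and pdr3 grown in galactose medium; growth measured after three days at 30 °C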
Y pestis TopoI: Yersinia pestis topoisomerase I inhibitors, primary screen, biochemical, cleavage product accumulation, plate reader, single point | DNA topoisomerase I (Yersinia pestis CO92) | Y. pestis Topo-I cleavage product accumulation | activity, % at 10 µM | actives 0.064% (n = 360,000) | AID 504884, 2011; in the data active = activity above about 50%, passing the limit was not always enough
CCHF vOTU inh-2: CCHFV vOTU protease inhibitors, confirmation, biochemical, Pep-AMC substrate, fluorescence | Recombinant CCHFV vOTU | inhibition, % at 11.5 µM | actives 17% (n = 1,900) | shares compounds with CCHF vOTU inh-1 | AID 686976, 2013
Numbers without * were called inactive; . = not tested or not shown; + = active, no number. Cut-off read from the data, not from the text of the source, unless noted: active = inhibition above about 30%; inactive = the rest.

SMILES	CCHF vOTU inh-1	PrP 5UTR inh	PrPC surface inh	BJeLR viability	PfHsp40 yeast	Y pestis TopoI	CCHF vOTU inh-2
COc1ccc(OCC(=O)NC(=S)Nc2ccc3c4c(cccc24)CC3)cc1	30*	-31	9	-12	0	-1	2
COc1cc2c(cc1NC(=O)Nc1ccc(C)cc1)oc1ccccc12	5	-17	16	-12	23	-15	.
Cc1ccc([C@H]2C(C(=O)O)=CC[C@@H](c3ccc(Cl)cc3)N2S(=O)(=O)c2ccc(C)cc2)cc1	33*	8	-1	.	46*	8	0
CCc1ccc2nc3c(c(C(=O)O)c2c1)CCC3	-2	-27	-6	4	1	4	.
CCCC(=O)OCCNc1cc(SCc2ccco2)c2nonc2c1[N+](=O)[O-]	10	-9	-12	1	-1	-1	.
CC(C)(C)c1ccc(C(=O)OCc2c(-c3ccccc3)ncc3ccccc23)cc1	30*	-1	-4	.	0	-1	-13
O=[N+]([O-])c1cc(O)c2ncccc2c1	35*	.	-22	20	.	.	52*
COC(=O)c1ccsc1NS(C)(=O)=O	31*	.	-8	.	.	.	-19
COc1cc(NS(=O)(=O)c2ccc(Nc3nc(-c4ccccc4)cs3)cc2)nc(OC)n1	36*	-63	4	0	0	-3	15
CCOc1ccc(NC(=O)CN(C)C(=O)c2ccc(C)o2)cc1OCC	32*	-18	5	-13	0	2	-23
COc1ccc2c(C)cc(SC3CCOC3=O)nc2c1 (stereo not given)	-3	1	16	-5	-1	3	.
Cc1ccc(S(=O)(=O)Nc2ccc3cc([N+](=O)[O-])ccc3c2[N+](=O)[O-])cc1	31*	-17	-1	.	352*	-8	23
Cc1ccc(N2C(=O)c3ccccc3C2Nc2ccccc2F)nc1 (stereo not given)	0	-8	8	-9	-1	1	.
CC(=O)Oc1ccc(-c2csc(Nc3ccccn3)n2)cc1	42*	.	7	.	.	-8	-2
Cc1ccc(NN=C2c3ccccc3-c3ccccc32)cc1	35*	-30	-6	-4	0	-26	-11
COC1=C(N)C(=O)c2nc(C)ccc2C1=O	55*	-32	-8	.	-1	-2	107*
CCOC(=O)[C@]12CCCC3=C1N(CCC3)C(=O)[C@@H](CC(=O)N1CCOCC1)C2	-10	.	-5	.	.	.	.
CCCCCc1ccc(OCCCC[n+]2ccc(C)cc2)c(CCCCC)c1	17	-3	17	.	0	-1	.
CCn1c(=O)c(C(=O)NCCc2ccccc2)c(O)c2ccccc21	-1	-18	3	6	3	4	.
CC(=O)Nc1ccc(NC2=C/C(=N/S(=O)(=O)c3cccs3)c3ccccc3C2=O)cc1	110*	-32	-1	-4	1	-3	97*
O=C(Cn1nnc(-c2cccc(C(F)(F)F)c2)n1)NNS(=O)(=O)c1cccc(C(F)(F)F)c1	32*	-22	0	-5	0	6	-6
CCc1cccc(OCC(=O)Nc2ccc(C(=O)O)cc2NC(=O)COc2cccc(CC)c2)c1	33*	0	0	-14	-1	32	5
CCCN1C(=O)/C(=C/C=C2\N(CC)c3ccccc3C2(C)C)SC1=S	1	-14	1	-4	1	7	.
Cc1oc2c(cc(NS(=O)(=O)c3ccc(Cl)cc3)c3ccccc32)c1C(=O)O	1	-16	-8	.	1	5	.
O=C(Nc1nc(-c2ccncc2)cs1)c1ccc(S(=O)(=O)N2CCOCC2)cc1	39*	-8	7	-11	-1	-3	-7
SMILES	CCHF vOTU inh-1	PrP 5UTR inh	PrPC surface inh	BJeLR viability	PfHsp40 yeast	Y pestis TopoI	CCHF vOTU inh-2
COC[C@@H](O)[C@H]1OCc2cccc(OC)c2[C@@H]1/C=C/c1ccccc1	3	.	3	.	.	.	.
COc1cccc(CNC(=O)[C@H]2CCCN2C(=O)[C@H]2CCCN2C(=O)N2CCCCC2)c1	0	.	9	.	.	.	.
COc1cc(C(=O)O/N=C2\C=CC(=O)C=C2C)cc(OC)c1OC	-5	-7	-10	.	-1	-13	.
O=S(=O)(Nc1cc(Sc2ncn[nH]2)c(O)c2ccccc12)c1ccccc1	105*	-18	-2	.	24	-13	97*
CC(C)NC1=C(Cl)C(=O)c2ccccc2C1=O	59*	-44	-25	3	-2	-13	60*
CN(C)c1ccc2nc3ccc(=O)cc-3sc2c1	76*	.	-34	.	.	+	50*
O=C1C(Cl)=C(NCCc2ccccc2)C(=O)c2ccccc21	83*	-52	-17	.	4	10	33*
CCC(=O)N(CCC(c1ccccc1)c1ccco1)Cc1cccs1 (stereo not given)	34*	-6	5	-2	-1	-1	-10
O=C(O)Cn1cc(/C=N/NC(=O)c2cc3cc(Br)ccc3o2)c2ccccc21	31*	-22	8	5	1	11	-1
Cc1ccccc1C(=O)N[C@@H](CC(C)C)C(=O)N1CCC[C@H]1C(=O)NCc1ccccc1	-7	.	-3	.	.	.	.
Cc1[nH][nH]c(=O)c1N=Nc1ccccc1Cl	9	-11	-14	-4	0	-5	.
O=C1C=C(Nc2cccnc2)c2ccccc2C1=O	98*	-69	-10	.	-1	-3	96*
CN(C)c1ccc(N/C=C/C(=O)C(C)(C)C)cc1	59*	-48	-4	2	1	-7	11
Cc1cc(Oc2cccnc2)ccc1NC(=O)CCc1c[nH]c2ccccc12	0	.	-2	.	.	.	.
CCC[C@H]1[C@@H](N(C)CC2CCCCC2)CC[C@@]23CCCN2C(=O)CCC[C@@H]13	.	.	1	.	.	.	.

Source: PubChem BioAssay
